Assay [1] relates to Sodium/Iodide Symporter (NIS), SLC5A5 (gene 6528). Briefly: CPHEA_Stoker_NIS_Inhibition_RAIU: CPHEA's Radioactive Iodide Uptake (RAIU) Assay for Sodium/Iodide Symporter (NIS) Inhibition, Stoker and Laws Labs (AID 2283841). A digest of the protocol: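 Iodide uptake read as CPM of intracellular 125I (final 329 pM) after 2 h room-temperature exposure in HEPES-buffered HBSS, pH 7.4. Human NIS-expressing HEK293T cells; six concentrations 0.001–100 uM, 0.5% DMSO, normalised to DMSO wells.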

For assay [2], the target named is chicken Estrogen Receptor (ERa), ESR1 (gene 396099) (UniProt P06212). The experiment in a line: ATG_chERa_XSP2: Attagene TRANS-FACTORIAL Multi-Species (XSP2) HepG2 Assay for chicken Estrogen Receptor (ERa) (AID 2283817).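 Note: actives raise reporter signal above DMSO so AC50 reflects ER activation.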 A digest of the protocol: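 Transiently transfected HepG2 cells expressing chimeric chicken ERa-GAL4 reporter units, dosed 24 h with 3 nM 6-alpha-fluorotestosterone and 1.5 nM norgestrel present. Reporter mRNA measured by RT-PCR and capillary electrophoresis; gain-of-signal fitted relative to DMSO.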
Sequence of chicken Estrogen Receptor (ERa), ESR1 (gene 396099) (P06212 whole entry, looked up, the tested form may be a part): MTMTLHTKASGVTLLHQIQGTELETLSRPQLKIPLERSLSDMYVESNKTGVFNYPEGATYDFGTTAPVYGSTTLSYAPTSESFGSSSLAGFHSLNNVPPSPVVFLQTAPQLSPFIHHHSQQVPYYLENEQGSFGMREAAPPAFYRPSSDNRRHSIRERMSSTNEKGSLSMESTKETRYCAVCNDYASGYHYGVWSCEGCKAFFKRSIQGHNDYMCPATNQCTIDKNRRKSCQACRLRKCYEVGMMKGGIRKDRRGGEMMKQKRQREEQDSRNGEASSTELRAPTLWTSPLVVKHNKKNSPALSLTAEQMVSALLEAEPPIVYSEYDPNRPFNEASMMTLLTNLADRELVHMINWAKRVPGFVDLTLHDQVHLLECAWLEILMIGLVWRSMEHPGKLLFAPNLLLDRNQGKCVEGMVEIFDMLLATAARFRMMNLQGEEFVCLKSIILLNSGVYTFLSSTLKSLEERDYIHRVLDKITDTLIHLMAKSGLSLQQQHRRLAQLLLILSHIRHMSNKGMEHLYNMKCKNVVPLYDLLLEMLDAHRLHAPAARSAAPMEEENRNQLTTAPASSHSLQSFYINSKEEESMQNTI

Assay [3] concerns zebrafish Estrogen Receptor (ER2a), gene 317734. Briefly: ATG_zfER2a_XSP2: Attagene TRANS-FACTORIAL Multi-Species (XSP2) HepG2 Assay for zebrafish Estrogen Receptor (ER2a) (AID 2283818).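 Note: hits raise reporter mRNA so AC50 reflects activation of zebrafish ER2a.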 A digest of the protocol:
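HepG2 cells transiently transfected with GAL4-UAS reporter units and chimeric zebrafish ER2a-Gal4, exposed 24 h; medium contains 3 nM 6-alpha-fluorotestosterone and 1.5 nM norgestrel. Reporter mRNA quantified by RT-PCR, HpaI digestion, capillary electrophoresis; gain versus DMSO.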

The test system of assay [4] is zebrafish Estrogen Receptor (ER2b), gene 317733. Briefly: ATG_zfER2b_XSP2: Attagene TRANS-FACTORIAL Multi-Species (XSP2) HepG2 Assay for zebrafish Estrogen Receptor (ER2b) (AID 2283823).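 Note: fitted upward as reporter gain over DMSO so potency reflects activation.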 Put shortly:
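In this multiplexed trans-activation format, HepG2 cells expressing exogenous NR-Gal4 fusions drive GAL4-UAS reporters. Exposure lasts 24 h, and reporter mRNA induction is read by RT-PCR with capillary electrophoresis detection.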

In assay [5] the test system is zebrafish Androgen Receptor (AR), gene 100005148. The experiment in a line: ATG_zfAR_XSP2: Attagene TRANS-FACTORIAL Multi-Species (XSP2) HepG2 Assay for zebrafish Androgen Receptor (AR) (AID 2283825).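 Note: hits raise reporter mRNA above DMSO so AC50 reflects agonist-type gain.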 A digest of the protocol:
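Zebrafish AR–GAL4 chimera transiently expressed with GAL4-UAS reporter in HepG2 cells, co-stimulated with 3 nM 6-alpha-fluorotestosterone and 1.5 nM norgestrel; 24 h dosing, reporter mRNA read by RT-PCR/capillary electrophoresis versus DMSO.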

Assay [6] deals with frog Estrogen Receptor (ER2), gene 100174814. The experiment in a line: ATG_frER2_XSP2: Attagene TRANS-FACTORIAL Multi-Species (XSP2) HepG2 Assay for frog Estrogen Receptor (ER2) (AID 2283828). A digest of the protocol: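 HepG2 cells transiently transfected with multiplexed GAL4-UAS reporter units expressing chimeric frog ER2–Gal4 protein; reporter mRNA measured 24 h after chemical dosing by RT-PCR, fluorescent labeling and capillary electrophoresis. Gain-of-signal fitted relative to DMSO baseline.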

The target of assay [7] is Peroxisome proliferator-activated receptor gamma (Homo sapiens) (UniProt P37231). The experiment in a line: ATG_hPPARg_XSP2: Attagene TRANS-FACTORIAL Multi-Species (XSP2) HepG2 Assay for human Peroxisome Proliferator-activated Receptor gamma (PPARg) (AID 2283829).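 Note: actives raise reporter mRNA above DMSO so AC50 reflects PPARg activation.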 A digest of the protocol:
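Multiplexed transactivation in transfected HepG2 liver cells. Gal4-chimeric receptor activity reported as induced reporter transcript after 24 h.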

For assay [8], the target named is Nuclear receptor subfamily 1 group I member 2 (Mus musculus) (UniProt O54915). Briefly: ATG_mPXR_XSP2: Attagene TRANS-FACTORIAL Multi-Species (XSP1) HepG2 Assay for mouse Pregnane X Receptor (PXR) (AID 2283831). A digest of the protocol:
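Human liver HepG2 cells expressing exogenous receptor-GAL4 chimeras were exposed to test chemicals for 24 h. Induction of reporter mRNA was scored as gain of fluorescence signal over DMSO controls.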

In assay [9] the target is zebrafish Thyroid Hormone Receptor alpha (TRa), thraa (gene 30670) (UniProt Q98867). The experiment in a line: ATG_zfTRa_XSP2: Attagene TRANS-FACTORIAL Multi-Species (XSP1) HepG2 Assay for zebrafish Thyroid Hormone Receptor alpha (TRa) (AID 2283832).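 Note: actives raise zebrafish TRa-Gal4 reporter transcript above DMSO baseline.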 Put shortly: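 Transient transfection of human HepG2 with GAL4-UAS reporter units, then 24 h chemical treatment. RNA isolated, reverse-transcribed, PCR-amplified, FAM-labelled, HpaI-digested and run on capillary electrophoresis. Gain-of-signal relative to DMSO.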
Sequence of zebrafish Thyroid Hormone Receptor alpha (TRa), thraa (gene 30670) (Q98867 whole entry, looked up, the tested form may be a part): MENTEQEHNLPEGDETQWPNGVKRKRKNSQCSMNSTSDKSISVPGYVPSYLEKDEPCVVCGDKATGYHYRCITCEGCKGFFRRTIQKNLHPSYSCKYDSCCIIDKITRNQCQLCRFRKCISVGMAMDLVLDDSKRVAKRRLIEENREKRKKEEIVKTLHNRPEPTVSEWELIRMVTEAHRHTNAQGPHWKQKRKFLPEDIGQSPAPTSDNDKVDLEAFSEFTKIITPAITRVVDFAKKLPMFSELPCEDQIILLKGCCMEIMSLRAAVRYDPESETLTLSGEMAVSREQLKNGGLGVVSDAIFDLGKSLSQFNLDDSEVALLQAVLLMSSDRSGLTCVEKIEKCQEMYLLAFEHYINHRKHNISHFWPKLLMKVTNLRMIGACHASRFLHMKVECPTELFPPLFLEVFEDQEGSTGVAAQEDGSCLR

The subject of assay [10] is zebrafish Peroxisome Proliferator-activated Receptor gamma (PPARg), gene 557037. Briefly: ATG_zfPPARg_XSP2: Attagene TRANS-FACTORIAL Multi-Species (XSP2) HepG2 Assay for zebrafish Peroxisome Proliferator-activated Receptor gamma (PPARg) (AID 2283833).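 Note: actives increase reporter signal over DMSO so AC50 reflects activation.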 A digest of the protocol:
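Cell-based transactivation of a chimeric zebrafish PPARg-GAL4 receptor was assessed in transiently transfected HepG2 cells after 24 h of treatment. Reporter mRNA induction, detected fluorescently after RT-PCR, was analysed in the positive direction against DMSO.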

Assay [11] in a line: ATG_M_61_XSP2: Attagene TRANS-FACTORIAL Multi-Species (XSP2) HepG2 Assay for M61 Transcription Factor (Internal Marker) (AID 2283835; active = hit-call score of the fitted dose curve at least 0.9, where 1 is the maximum; inactive = score below 0.9;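 note: active means a rise in signal above the DMSO baseline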). A digest of the protocol:
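HepG2 cells transiently transfected with multiple GAL4-UAS reporter units; reporter mRNA measured 24 h after dosing by RT-PCR, fluorescent labelling and capillary electrophoresis. Medium contained 3 nM 6-alpha-fluorotestosterone and 1.5 nM norgestrel; internal marker, DMSO baseline.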

Assay [12] can be described thus: ATG_XTT_Cytotoxicity_XSP2: Cytotoxicity Assessment in the Attagene TRANS-FACTORIAL Multi-Species (XSP2) HepG2 Assay (AID 2283837). Put shortly: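 HepG2 cells, transiently transfected with multiple reporter constructs, exposed to chemical for 24 h. Cell number assessed with XTT fluorescence read-out; loss of signal fitted relative to DMSO.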
Assay [13] concerns the target human Thyroid hormone Receptor alpha (TRa), THRA (gene 7067) (UniProt P10827). Briefly: ATG_hTRa_XSP2: Attagene TRANS-FACTORIAL Multi-Species (XSP2) HepG2 Assay for human Thyroid hormone Receptor alpha (TRa) (AID 2283838). A digest of the protocol: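 HepG2 cells were transiently transfected with GAL4-UAS reporter units for chimeric human TRa-Gal4 and dosed for 24 hours, with 3 nM 6-alpha-fluorotestosterone and 1.5 nM norgestrel present. Reporter mRNA was quantified by RT-PCR, FAM labelling and capillary electrophoresis, with gain of signal fitted versus DMSO.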

Assay [14] deals with frog Thyroid hormone Receptor alpha (TRa), thra-a (gene 397942) (UniProt P15204). The experiment in a line: ATG_frTRa_XSP2: Attagene TRANS-FACTORIAL Multi-Species (XSP2) HepG2 Assay for frog Thyroid hormone Receptor alpha (TRa) (AID 2283839).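 For AC50: AC50 reflects induction of frog TRa-driven reporter mRNA above DMSO baseline.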 Put shortly: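 Frog thyroid receptor alpha was tested as an exogenous NR-Gal4 fusion in transiently transfected HepG2 cells. After 24 h chemical treatment, reporter mRNA induction was quantified by RT-PCR and capillary electrophoresis, with gain-of-signal analysed relative to DMSO.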
Sequence of frog Thyroid hormone Receptor alpha (TRa), thra-a (gene 397942) (P15204 whole entry, looked up, the tested form may be a part): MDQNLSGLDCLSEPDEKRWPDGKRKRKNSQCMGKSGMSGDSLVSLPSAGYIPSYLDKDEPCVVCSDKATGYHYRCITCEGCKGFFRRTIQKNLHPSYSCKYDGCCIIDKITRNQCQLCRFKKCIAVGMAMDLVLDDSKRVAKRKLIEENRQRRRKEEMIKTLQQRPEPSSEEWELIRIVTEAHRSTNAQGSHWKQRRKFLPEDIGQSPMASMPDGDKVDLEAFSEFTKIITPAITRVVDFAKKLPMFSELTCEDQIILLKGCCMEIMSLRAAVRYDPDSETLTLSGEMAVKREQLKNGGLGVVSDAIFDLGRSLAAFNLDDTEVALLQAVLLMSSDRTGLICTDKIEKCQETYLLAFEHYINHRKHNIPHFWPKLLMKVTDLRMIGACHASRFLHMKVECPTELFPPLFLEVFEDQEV

Assay [15] deals with human Thyroid hormone Receptor beta (TRb), THRB (gene 7068) (UniProt P10828). The experiment in a line: ATG_hTRb_XSP2: Attagene TRANS-FACTORIAL Multi-Species (XSP2) HepG2 Assay for human Thyroid hormone Receptor beta (TRb) (AID 2283840).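 Note: actives raise reporter mRNA so potency reflects agonist-like gain of signal.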 Put shortly: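 In this cell-based multiplex, HepG2 liver cells carrying transfected GAL4-UAS reporter constructs are exposed to chemical for 24 hours, then reporter transcripts are measured by RT-PCR with capillary electrophoresis, scored as gain of signal against DMSO.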
Sequence of human Thyroid hormone Receptor beta (TRb), THRB (gene 7068) (P10828 whole entry, looked up, the tested form may be a part): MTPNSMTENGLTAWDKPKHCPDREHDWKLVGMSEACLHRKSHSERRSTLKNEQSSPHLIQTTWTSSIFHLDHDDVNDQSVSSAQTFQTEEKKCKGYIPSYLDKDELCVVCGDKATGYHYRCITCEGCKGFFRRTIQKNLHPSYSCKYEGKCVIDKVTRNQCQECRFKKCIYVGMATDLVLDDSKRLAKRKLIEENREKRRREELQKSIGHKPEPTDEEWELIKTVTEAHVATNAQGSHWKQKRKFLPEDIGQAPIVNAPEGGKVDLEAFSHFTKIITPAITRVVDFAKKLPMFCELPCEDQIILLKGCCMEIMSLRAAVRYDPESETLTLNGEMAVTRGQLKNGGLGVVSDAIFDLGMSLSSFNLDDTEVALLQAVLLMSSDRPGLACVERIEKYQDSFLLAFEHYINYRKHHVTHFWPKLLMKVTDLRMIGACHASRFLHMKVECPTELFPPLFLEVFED

A short description of assay [16]: ATG_M_32_XSP2: Attagene TRANS-FACTORIAL Multi-Species (XSP2) HepG2 Assay for M19 Transcription Factor (Internal Marker) (AID 2283826). Put shortly:
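Total RNA is taken from compound-treated HepG2 cells after 24 h and reverse-transcribed; reporter cDNA is PCR-amplified, end-labelled with 6-FAM, digested with HpaI for 2h at 37 C and sized by capillary electrophoresis. Activity is fitted in the positive direction against DMSO.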

The test system of assay [17] is turtle Thyroid Hormone Receptor, alpha (TRa), gene 101949057. Briefly: ATG_trTRa_XSP2: Attagene TRANS-FACTORIAL Multi-Species (XSP1) HepG2 Assay for turtle Thyroid Hormone Receptor, alpha (TRa) (AID 2283834).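 Note: hits raise reporter mRNA over the DMSO baseline so AC50 marks activators.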 Put shortly:
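Gain-of-signal reporter transcription measured in transiently transfected HepG2 at 24 h post-dose. Fluorescent RT-PCR products were resolved by capillary electrophoresis and compared with DMSO vehicle.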

Values joined by “and” are separate entries in the source; they are usually repeats but may differ in a detail not shown here. Equal values may be shown once. Records with an inconclusive call do not appear. More than one record can exist for a structure, and the calls need not agree. Active and inactive are the calls of the source. Rule for the calls, unless noted: active = hit-call score of the fitted dose curve at least 0.9, where 1 is the maximum; inconclusive = response in the unintended direction; inactive = score below 0.9.

Sequence of Peroxisome proliferator-activated receptor gamma (Homo sapiens) (P37231 whole entry, looked up, the tested form may be a part): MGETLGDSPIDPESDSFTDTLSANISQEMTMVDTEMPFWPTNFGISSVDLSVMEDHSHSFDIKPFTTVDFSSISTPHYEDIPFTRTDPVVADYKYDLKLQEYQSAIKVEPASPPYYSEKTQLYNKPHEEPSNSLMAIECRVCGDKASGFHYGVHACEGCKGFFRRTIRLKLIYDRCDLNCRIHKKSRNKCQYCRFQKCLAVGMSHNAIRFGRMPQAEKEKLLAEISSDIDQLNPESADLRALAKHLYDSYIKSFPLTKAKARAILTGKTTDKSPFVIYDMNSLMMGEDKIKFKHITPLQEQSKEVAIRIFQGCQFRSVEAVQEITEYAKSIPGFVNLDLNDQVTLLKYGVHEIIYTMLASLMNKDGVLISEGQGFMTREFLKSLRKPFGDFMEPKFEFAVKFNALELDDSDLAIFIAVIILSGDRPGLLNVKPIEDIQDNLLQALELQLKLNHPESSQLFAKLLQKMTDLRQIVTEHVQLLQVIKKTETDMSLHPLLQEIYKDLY
Sequence of human Thyroid hormone Receptor alpha (TRa), THRA (gene 7067) (P10827 whole entry, looked up, the tested form may be a part): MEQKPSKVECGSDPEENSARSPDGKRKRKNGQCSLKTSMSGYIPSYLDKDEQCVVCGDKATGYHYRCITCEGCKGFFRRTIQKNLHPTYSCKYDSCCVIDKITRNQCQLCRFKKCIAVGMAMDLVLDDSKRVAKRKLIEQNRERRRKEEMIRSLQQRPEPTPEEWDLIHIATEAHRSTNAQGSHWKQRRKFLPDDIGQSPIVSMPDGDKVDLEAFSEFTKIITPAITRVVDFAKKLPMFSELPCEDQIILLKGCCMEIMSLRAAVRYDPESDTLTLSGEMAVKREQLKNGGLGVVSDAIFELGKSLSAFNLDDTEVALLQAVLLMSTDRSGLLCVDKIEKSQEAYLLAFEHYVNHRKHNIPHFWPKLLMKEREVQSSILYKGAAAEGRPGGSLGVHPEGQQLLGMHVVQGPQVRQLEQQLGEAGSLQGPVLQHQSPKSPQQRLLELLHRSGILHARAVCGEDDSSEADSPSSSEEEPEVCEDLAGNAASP
Sequence of Nuclear receptor subfamily 1 group I member 2 (Mus musculus) (O54915 whole entry, looked up, the tested form may be a part): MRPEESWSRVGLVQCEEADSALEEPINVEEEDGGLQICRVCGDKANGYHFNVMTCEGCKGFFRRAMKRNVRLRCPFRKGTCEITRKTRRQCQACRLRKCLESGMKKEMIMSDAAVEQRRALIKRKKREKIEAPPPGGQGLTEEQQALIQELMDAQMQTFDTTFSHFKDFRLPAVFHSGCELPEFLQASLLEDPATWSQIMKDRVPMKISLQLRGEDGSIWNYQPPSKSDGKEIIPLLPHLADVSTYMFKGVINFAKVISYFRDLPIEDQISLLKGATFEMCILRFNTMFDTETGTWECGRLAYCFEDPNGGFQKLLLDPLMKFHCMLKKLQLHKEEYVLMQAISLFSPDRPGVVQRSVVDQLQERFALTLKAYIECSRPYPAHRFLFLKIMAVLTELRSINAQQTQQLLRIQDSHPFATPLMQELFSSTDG

In the case of `CCCCN(CC)c1c([N+](=O)[O-])cc(C(F)(F)F)cc1[N+](=O)[O-]`, in assay [1], the outcome was inactive.
The same measure, in the same setting: for `CCOP(=S)(OCC)SCCSCC` the value was “inactive”.
In the case of `COc1ccc(C(=CC(=O)N2CCOCC2)c2ccc(Cl)cc2)cc1OC`, the outcome in assay [2], in assay [3], in assay [5], in [6], in assay [7] and in assay [9] was inactive. Further, the compound was classed as inactive in assay [10], in assay [11], in assay [12], in assay [13], in [14] and in [15]. The AC50 (usually the concentration at which the activity in the assay is half-maximal) in [4] is 100 µM (active) and 54.2 µM (active); in [6], 52.4 µM (active); in [7], 19.8 µM (active); in [8] it was 4.65 µM (active) and 4.32 µM (active).
Regarding `COP(=O)(OC)OC(Br)C(Cl)(Cl)Br` (centres undefined), the result in [1] was inactive.
In the case of `CCOP(=S)(OCC)OC(Cl)C(Cl)(Cl)Cl` (centres undefined), the result in assay [1] was inactive.
Turning to `C#CC(C)(C)NC(=O)c1cc(Cl)cc(Cl)c1`, the values for the AC50 in assay [2], in assay [8] and in assay [14] were 3.34 µM (active), 26.8 µM (active) and 26.8 µM (active), respectively. In addition, the compound was called inactive in [3], in assay [4], in assay [16], in assay [6], in assay [9] and in assay [10]. Moreover, the compound was called inactive in assay [17], in assay [11], in assay [13] and in assay [15].
As to `COc1cccc(C(=O)NN(C(=O)c2cc(C)cc(C)c2)C(C)(C)C)c1C`, the half-maximal activity concentration (AC50) in assay [1] is 15.8 µM (active).
For the compound `CCOP(=S)(OCC)Oc1ccc([N+](=O)[O-])cc1`, the outcome in assay [1] was inactive.
Still for that read-out and setting: for `CSC1=N[C@@](C)(c2ccccc2)C(=O)N1Nc1ccccc1` the value was “inactive”.
For `CCOP(=S)(OCC)Oc1ccc2c(C)c(Cl)c(=O)oc2c1`, the result in [2], in assay [3], in [16], in [10], in assay [11] and in assay [13] was inactive. Besides, the compound was classed as inactive in assay [14] and in [15]. The AC50 in assay [4] is 100 µM (active); in [7], 27 µM (active); in assay [8], 0.00908 µM (active); in assay [17] it was 64.7 µM (active); in [1] it was 9.92 µM (active).

The record behind these values is PubChem BioAssay (EPA / NIEHS).
